Assay outcomes deposited in PubChem by National Center for Advancing Translational Sciences (NCATS).
Mm-Cpn inhibitor = Inhibitors of TCP-1 ring complex (TRiC) of Methanococcus maripaludis (MmCpn): qHTS. AID 504842, 2011. Potency, µM (titrated, usually from 76.9 µM), hits mostly inhibitors. Chaperonin Mm-Cpn (Methanococcus maripaludis). hit rate 0.031% among 330,000. purified Mm-Cpn ATPase, ADP Transcreener TR-FRET; also: nearly all actives have a fitted effect of over 80% in size
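TR-FRET (320 nm excitation; 590 and 665 nm emission) reports ADP made from 10 uM ATP by 25 nM enzyme; compounds were preincubated 10 min, reaction run 30 min, both at 37°C.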
PINK1 expr mod = A Quantitative High throughput Screen to Identify Chemical Modulators of PINK1 Expression | PINK1 immunofluorescence, high-content cytometry, 24 h | Potency, µM (doses to about 76.6 µM), usual class: activators | hit rate 0.2% among 410,000 | AID 624263, 2012; active = well fitted activation curve with a large enough effect; inconclusive = small, poorly fitted or top-dose-only effect; cell line not stated here; also: nearly all actives have a fitted effect of over 65% in size
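Measures PINK1 amount and localization on or inside mitochondria by immunofluorescence. Stable cells get compounds at 5 concentrations for 24 hours before fixation and staining; CCCP controls included.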
CCT chaperon mod = High-Throughput Screening for Modulators of Cytosolic Chaperonin Activity; purified chaperonin ATPase assay, HTRF ADP detection, 30 min; activity change, % (test concentration not listed), hits read low; hit rate 0.3% among 360,000; in the data active = activity change below about -30%
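Nucleotide hydrolysis assay: TRiC at 20–40 nM final (set by batch activity) with 10 uM ATP, 30 min at 37 °C, in presence of 76 uM compound. Detection by competitive ADP HTRF, 30 min ambient.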
12-LOX inh = Primary qHTS assay for inhibitors of human arachidonate 12S-lipoxygenase (ALOX12): Round 2. purified 12hLO, xylenol orange hydroperoxide absorbance. Potency, µM (series often up to 108 µM), actives largely listed as inhibitors. AID 1671190, 2021. Polyunsaturated fatty acid lipoxygenase ALOX12 (Homo sapiens), P18054. hit rate 1.1% among 580,000
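Purified human 12hLO (150 nM final) in 25 mM Hepes, 0.01% Triton X-100, pH 7.0 was preincubated 15 min at room temperature with compound. Then 40 uM arachidonic acid was added, 30 min. Hydroperoxide was read by Fe-XO absorbance ratio 573/405 nm.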
p53 reactivation = qHTS assay for re-activators of p53 using a Luc reporter; H1299 p53-A138V BP100-luciferase reporter, luminescence, 24 h; Potency, µM (doses to about 92.2 µM), hits mostly activators; hit rate 0.063% among 320,000; AID 504706, 2011; also: nearly all actives have a fitted effect of over 45% in size
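p53-null H1299 cells stably carrying temperature-sensitive p53-A138V and a BP100-luciferase reporter were pinned with compounds (4-point, 1:5 series) and held 24 hrs at 37 deg C. Luminescence was read 10 min after detection reagent.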
S-ASM inh = Inhibitors of Secretory Acid Sphingomyelinase (S-ASM): qHTS; AID 504937, 2011; Sphingomyelin phosphodiesterase (Homo sapiens), P17405; placental ASM, HMU-PC fluorogenic substrate, 60 min; hit rate 0.006% among 340,000; Potency, µM (titrated, usually from 57.5 µM), usual class: inhibitors
Target sequence (P17405 47-631 limits assumed): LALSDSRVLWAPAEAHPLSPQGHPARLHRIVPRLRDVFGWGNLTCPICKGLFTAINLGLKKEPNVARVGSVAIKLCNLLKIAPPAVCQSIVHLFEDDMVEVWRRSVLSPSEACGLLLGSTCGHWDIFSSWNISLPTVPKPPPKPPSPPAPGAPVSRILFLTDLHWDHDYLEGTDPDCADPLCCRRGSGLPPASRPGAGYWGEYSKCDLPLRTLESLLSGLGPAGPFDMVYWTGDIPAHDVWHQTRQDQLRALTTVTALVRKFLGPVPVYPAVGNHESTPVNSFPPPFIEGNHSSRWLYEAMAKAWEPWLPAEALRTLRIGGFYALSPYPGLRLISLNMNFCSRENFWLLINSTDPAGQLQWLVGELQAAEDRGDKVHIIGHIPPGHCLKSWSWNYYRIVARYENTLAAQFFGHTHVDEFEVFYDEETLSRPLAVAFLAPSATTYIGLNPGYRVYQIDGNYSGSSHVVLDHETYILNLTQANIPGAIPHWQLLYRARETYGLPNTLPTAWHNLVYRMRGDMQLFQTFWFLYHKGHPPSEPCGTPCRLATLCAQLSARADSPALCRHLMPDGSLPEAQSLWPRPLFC
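Human placenta-derived ASM preincubated with compound 10 min at room temperature, then reacted with 9 uM (final) fluorogenic HMU-PC substrate for 60 min at 37 C. Stop solution raises pH to 10; fluorescence read at Ex 386/Em 447 nm.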
Numbers stand for hits; - = inactive; ? = inconclusive; . = no result shown; ! = not confirmed by another sample. A selection: hits, their analogues and other compounds. The true share with any hit is near 1.4%. Unless noted, calls follow the shape of the dose curve; as a rule, active = well fitted curve in the direction sought with a large enough effect; inconclusive = small, poorly fitted or top-dose-only effect, or another doubt; inactive = no such curve, though single readings can be large; an effect the other way counts as inactive or inconclusive.

SMILES	Mm-Cpn inhibitor	PINK1 expr mod	CCT chaperon mod	12-LOX inh	p53 reactivation	S-ASM inh
COc1ccc2cnn(CC(=O)Nc3cc(F)ccc3F)c(=O)c2c1OC	.	.	.	-	.	.
CSc1nsc(SC)c1C(=O)Nc1ccc(C(C)(C)C)cc1	-	-	-	-	-	-
O=C(Cc1c(F)cccc1Cl)NCc1cccnc1N1CCOCC1	.	.	.	-	.	.
CCC(=O)Nc1cccc(NC(=S)NC(=O)c2cccc(C)c2)c1	-	-	-	35µM	?	-
O=C(Cn1cc2c(n1)CCCC2)NCCCN1CCN(Cc2ccccc2)CC1	-	-	-	-	-	-
CCOC(=O)c1sc2ccccc2c1S(=O)(=O)Nc1cccc(OC)c1	.	.	.	-	.	.
C=CCOC(=O)C1=C(C)OC(N)=C(C#N)C1c1ccc2c(c1)OCO2 (centres undefined)	-	-	-	-	?	-
O=C1C=CC(=O)C(CNc2ccc(C(=O)OCc3ccccc3)cc2)=C1	.	-	-	16µM	.	-
O=C(NNC(=S)Nc1ccc(Cl)cc1)c1cccs1	-	-	-71	-	-	-
C/C(=N\Nc1nc(-c2ccccc2)cs1)c1cccs1	-	-	-	45µM	?	.
O=S(=O)(NCc1ccc(N2CCOCC2)nc1)c1cc(C(F)(F)F)cc(C(F)(F)F)c1	.	.	.	7.08µM	.	.
COCCN(CCOC)Cc1cc(=O)oc2ccccc12	.	-	-	18µM	.	.
O=C(CN1CC[n+]2c(-c3cccs3)csc21)c1ccc(-c2ccccc2)cc1	-	16µM	-	?	-	-
CCOC(=O)c1cnc2ccccc2c1Nc1cccc([N+](=O)[O-])c1	.	.	.	-	.	.
Cc1cccc(N(C)C(=O)Cn2cccc2-c2nc(-c3ccccc3)no2)c1	.	.	.	-	.	.
Cc1cccc(NC(=S)NNc2ncc(C(F)(F)F)cc2Cl)c1	-	20µM	-	?	-	-
CN(CC(=O)Nc1ccc2c(c1)OCO2)S(=O)(=O)c1cccs1	-	-	-	-	-	-
O=C(CCCN1C(=O)/C(=C/c2ccc3c(c2)OCO3)SC1=S)Nc1ccc(C(=O)O)cc1	-	-	-	14µM	-	-
COc1cc(C(=O)NC(=S)Nc2ccc(Cc3ccncc3)cc2)cc(OC)c1OC	-	-	-	-	-	-
Cn1c(-c2ccccc2)nc2cnc(Nc3cccc(OC(F)(F)F)c3)cc21	.	.	.	-	.	.
COc1ccc(CNC(=O)c2[nH]c(C(F)(F)F)nc2-c2ccccc2)cc1OC	.	-	-	?	.	.
CC(C)(C)c1ccc(-c2cc(C[C@H]3CNCC[C@H]3CC(=O)NCc3ccc(F)cc3)no2)cc1	.	.	.	22µM	.	.
O=C(c1ccsc1)N1CCCC(CN2CCCC2)CC1 (centres undefined)	.	.	.	-	.	.
Cc1ccc(C(=O)OCc2cc(=O)oc3c(C)c(C)ccc23)s1	.	.	.	-	.	.
CN(CC(=O)Nc1ccccc1Cl)C(=O)c1cc(C2CC2)nn1-c1ccccc1	-	-	-31	-	-	-
SMILES	Mm-Cpn inhibitor	PINK1 expr mod	CCT chaperon mod	12-LOX inh	p53 reactivation	S-ASM inh
COc1ccc2c(c1)C(n1c(C)ccc1C)C(=O)N2C (centres undefined)	.	.	.	11µM	.	.
CCOC(=O)C(NC(=O)c1cccc(C)c1)C(F)(F)F (centres undefined)	.	.	.	-	.	.
COc1ccccc1/C=C/C=C(/C#N)C(=O)Nc1ccccc1C(=O)O	.	.	.	7.1µM	.	.
CN(C)C(CNC(=O)c1cc(=O)c2ccccc2o1)c1cccs1 (centres undefined)	.	.	.	-	.	.
O=C(NC1CCS(=O)(=O)C1)C1CCCC1 (centres undefined)	-	-	-	-	-	-
Cc1ccc(NC(=S)N/C(=N/S(=O)(=O)c2ccccc2)c2ccccc2)cc1	-	-	-	35µM!	?	-
CC(=O)Oc1ccccc1/C=C/c1nc2ccccc2c(=O)o1	-	-	-	?	-	-
COc1ccc(C(C#N)=C2C=CC(=NO)C(C)=C2Cl)cc1	.	-	-	20µM	.	?
CCOC(=O)Cc1csc(NC(=O)c2sc3nc4cc(C)ccc4cc3c2N)n1	-	?	-	?	-	-
COc1ccccc1N1CCN(c2nccnc2SCC(=O)Nc2cc(Cl)ccc2C)CC1	.	.	.	-	.	.
C/C(=N/Nc1ccc(S(=O)(=O)Nc2ccccc2)cc1[N+](=O)[O-])c1cccnc1	.	.	.	-	.	.
O=S(=O)(c1cccc2nsnc12)N1CCCCCC1c1ccccc1Cl (centres undefined)	.	.	.	-	.	.
C=CCc1ccccc1OCC(=O)NNC(=S)NCc1ccccc1	-	-	-34	-	-	-
Cc1cc2ncc(C(=O)NCc3cccc(C(F)(F)F)c3)cn2n1	.	.	.	-	.	.
COCCN(C(=O)CSc1nc2ccc(C)cc2[nH]1)c1c(N)n(Cc2ccccc2)c(=O)[nH]c1=O	-	-	-39	-	-	-
COc1ccc(-c2nc3cnc(Nc4ccccc4)nc3n(CCC#N)c2=O)cc1	.	11µM	.	-	.	.
COc1cccc(/C=C2\SC(=S)N(C(Cc3ccccc3)C(=O)O)C2=O)c1 (centres undefined)	-	-	-	45µM	-	-
Cc1ccc(-c2nn(CCC(=O)Nc3cccnc3)c(=O)c3ccccc23)cc1	-	-	-65	?	-	-
CCC(=O)N1CCc2cc(S(=O)(=O)CCC(=O)NC3CCCCC3)ccc21	-	-	-75	?	-	-
CN(Cc1ccc(C(=O)NC2CC2)cc1)C(=O)c1cc(=O)[nH]c2ccccc12	.	.	.	-	.	.
CCOC(=O)c1cc(-c2ccccc2C)nn1Cc1cc(CC)no1	-	-	-	7.94µM	-	-
COc1ccc(C)cc1NC(=O)CCS(=O)(=O)c1cc2c3c(c1)CCN3C(=O)CC2	.	-	.	18µM	.	.
N#CC(c1ccccn1)(c1ncc(C(F)(F)F)cc1Cl)N1CCOCC1 (centres undefined)	-	-	-	-	-	-
CSC1=N/C(=C\c2ccc(F)cc2)C(=O)S1	-	-	-	-	-	-
CN1/C(=C/c2cccc[n+]2C)Sc2ccccc21	-	18µM	-	-	-	-
CCC(=O)N1CCc2cc(S(=O)(=O)CCC(=O)NCc3ccccc3OC)ccc21	?	-	-57	-	-	-
CCN(CC)S(=O)(=O)c1ccc(C)c(C(=O)OCc2nc3ccccc3nc2C)c1	.	.	.	-	.	.
S=c1[nH]nc(-c2ccc(Cl)cc2)n1/N=C/C=C/c1ccco1	-	-	-	14µM	-	-
COc1ccccc1C1NC(=S)NC2=C1CCc1ccccc12 (centres undefined)	.	.	.	28µM	.	.
